From PubChem BioAssay (NCI)
About 79,000 compounds went through this panel and 15% of them were active in at least one assay; those are over-represented in the sample as a whole. Calls of active or inactive are those of the source. Cut-off read from the data, not from the text of the source: active = growth inhibition above about 70%; inactive = the rest.

Assays:
[1] = NCI Yeast Anticancer Drug Screen. Data for the rad52 strain (AID 147);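 note: 0% = growth of vehicle-treated control cultures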; settings: S. cerevisiae rad52 mutant growth inhibition, active compounds read high
Summary of the method: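 Read-out: growth inhibition versus vehicle-treated controls. Cells were a DNA repair-deficient yeast strain treated with compounds.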

[2] = NCI Yeast Anticancer Drug Screen. Data for the wt1 strain (AID 149);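 note: 0% = growth of vehicle-treated wt1 cultures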; settings: S. cerevisiae wt1 strain (SPY 50644) growth inhibition, active compounds read high
Summary of the method: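 wt1 yeast, compound-treated; % growth inhibition vs vehicle control.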

[3] = NCI Yeast Anticancer Drug Screen. Data for the rad50EPP+ strain (AID 151);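 note: 0% = growth of vehicle-treated control cultures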; settings: S. cerevisiae rad50 mutant strain, active compounds read high
Summary of the method: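 Growth inhibition read against vehicle controls in rad50EPP+ yeast, a strain altered in DNA damage repair, after compound exposure.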

[4] = NCI Yeast Anticancer Drug Screen. Data for the mgt1 strain (AID 153); settings: S. cerevisiae mgt1 mutant growth inhibition, active compounds read high
Summary of the method: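 mgt1 yeast grown with test compound; read-out is growth inhibition versus vehicle-treated cultures.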

[5] = NCI Yeast Anticancer Drug Screen. Data for the rad50 strain (AID 155);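 note: 0% = growth of vehicle-only cultures of the same strain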; settings: S. cerevisiae rad50 strain growth inhibition, active compounds read high
Summary of the method: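 Genetically altered yeast (DNA repair pathway); compound treatment; growth inhibition vs vehicle ctrl.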

[6] = NCI Yeast Anticancer Drug Screen. Data for the mec2-1 strain (AID 157); settings: S. cerevisiae mec2-1 strain, active compounds read high
Summary of the method: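 Yeast mec2-1 mutant treated with compound. Readout: growth inhibition vs vehicle controls.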

[7] = NCI Yeast Anticancer Drug Screen. Data for the rad14 strain (AID 159);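 note: 0% = growth of vehicle-treated control cultures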; settings: S. cerevisiae rad14 strain growth inhibition, active compounds read high
Summary of the method: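 Test compounds were applied to a repair-deficient yeast strain. Its growth was then compared with that of cultures given vehicle alone, and inhibition was expressed relative to those controls.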

[8] = NCI Yeast Anticancer Drug Screen. Data for the sgs1 mgt1 strain (AID 161);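 note: 0% = growth of cultures given vehicle only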; settings: S. cerevisiae sgs1 mgt1 strain, active compounds read high
Summary of the method: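 Inhibition of yeast growth, normalised to vehicle-treated controls, is reported for a strain bearing genetic alterations in DNA damage repair.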

[9] = NCI Yeast Anticancer Drug Screen. Data for the CLN2oe strain (AID 163);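 note: 0% = growth of vehicle-only control cultures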; settings: S. cerevisiae CLN2oe strain, active compounds read high
Summary of the method: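 Read-out: yeast growth inhibition, expressed relative to vehicle-only controls. The strain bears an engineered cell-cycle alteration.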

[10] = NCI Yeast Anticancer Drug Screen. Data for the cln2 rad14 strain (AID 165);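 note: 0% = growth equal to vehicle treated cultures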; settings: S. cerevisiae cln2 rad14 strain, active compounds read high
Summary of the method: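 cln2 rad14 yeast strain; compound exposure; growth inhibition read vs vehicle controls.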

[11] = NCI Yeast Anticancer Drug Screen. Data for the bub3 strain (AID 167); settings: S. cerevisiae bub3 mutant strain, active compounds read high
Summary of the method: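 Yeast carrying a defined mutation is treated with each compound, and growth is compared with that of vehicle-exposed cells to give inhibition.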

[12] = NCI Yeast Anticancer Drug Screen. Data for the wt2 strain (AID 169);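 note: 0% = growth of vehicle-treated yeast cultures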; settings: S. cerevisiae wt2 strain growth inhibition, active compounds read high
Summary of the method: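 Read-out: growth inhibition versus vehicle-treated control cultures after compound exposure of the yeast strain.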

[13] = NCI Yeast Anticancer Drug Screen. Data for the mlh1 strain (AID 171);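 note: 0% = growth of vehicle-treated control cultures of the same strain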; settings: S. cerevisiae mlh1 strain growth inhibition, active compounds read high
Summary of the method: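 Read-out: growth inhibition versus vehicle controls. Strain: engineered yeast with a defined DNA repair or cell cycle defect, compound-treated.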

[14] = NCI Yeast Anticancer Drug Screen. Data for the sgs1 strain (AID 173);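 note: 0% = growth of vehicle-only control cultures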; settings: S. cerevisiae sgs1 mutant, active compounds read high
Summary of the method: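 Read-out: yeast growth inhibition relative to vehicle controls, following compound exposure of a strain with a defined DNA repair/cell cycle alteration.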

[15] = NCI Yeast Anticancer Drug Screen. Data for the mlh1 rad18 strain (AID 175); settings: S. cerevisiae mlh1 rad18 strain growth inhibition, active compounds read high
Summary of the method: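 Yeast w/ defined DNA-repair lesions; compound exposure; growth vs vehicle controls → % inhibition.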

[16] = NCI Yeast Anticancer Drug Screen. Data for the rad18 strain (AID 177); settings: S. cerevisiae rad18 mutant growth inhibition, active compounds read high
Summary of the method: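 Readout: growth inhibition vs vehicle controls. Cells: genetically altered yeast strain, DNA repair defect.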

[17] = at 5.0 µM (retest, dose inferred, filed as 0.5)
[18] = at 50.0 µM (retest, dose inferred, filed as 5.0)

Measured: growth inhibition

O=C(NC(Nc1ccc(F)c(Cl)c1)(C(F)(F)F)C(F)(F)F)C(C(F)(F)F)C(F)(F)F
active: [1]; at 11.0 µM 70% | [1]; at 33.0 µM 93% | [1]; at 100.0 µM 97% | [2]; at 33.0 µM 96% | [2]; at 100.0 µM 98% | [4]; at 33.0 µM 94% | [4]; at 100.0 µM 98% | [5]; at 33.0 µM 91% | [5]; [18] 96% | [5]; at 100.0 µM 96% | [6]; at 11.0 µM 74% | [6]; at 33.0 µM 97% | [6]; [18] 92% | [6]; at 100.0 µM 98% | [7]; at 33.0 µM 85% | [7]; at 100.0 µM 94% | [8]; [18] 72% | [9]; at 11.0 µM 92% | [9]; at 33.0 µM 97% | [9]; at 100.0 µM 97% | [10]; [18] 98% | [10]; at 50.0 µM 88% | [11]; at 11.0 µM 80% | [11]; at 33.0 µM 95% | [11]; [18] 95% | [11]; at 50.0 µM 75% | [11]; at 100.0 µM 97% | [12]; at 11.0 µM 86% | [12]; at 33.0 µM 99% | [12]; at 100.0 µM 99% | [13]; at 33.0 µM 94% | [13]; at 100.0 µM 98% | [14]; at 33.0 µM 93% | [14]; at 100.0 µM 96% | [15]; [18] 90% | [15]; at 50.0 µM 93.4% | [16]; at 33.0 µM 83% | [16]; at 100.0 µM 92%
inactive: [1]; at 1.2 µM -2% | [1]; at 3.7 µM 12% | [2]; at 1.2 µM 8% | [2]; at 3.7 µM 7% | [2]; at 11.0 µM 48% | [3]; at 1.2 µM -7% | [3]; at 3.7 µM -13% | [3]; at 11.0 µM -25% | [3]; at 33.0 µM -16% | [3]; at 100.0 µM 2% | [4]; at 1.2 µM 26% | [4]; at 3.7 µM 25% | [4]; at 11.0 µM 54% | [5]; at 1.2 µM 8% | [5]; at 3.7 µM 17% | [5]; [17] 28% | [5]; at 11.0 µM 44% | [5]; at 50.0 µM 24.6% | [6]; at 1.2 µM 8% | [6]; at 3.7 µM 23% | [6]; [17] 3% | [6]; at 50.0 µM 27.6% | [7]; at 1.2 µM 9% | [7]; at 3.7 µM 19% | [7]; at 11.0 µM 26% | [8]; [17] 17% | [8]; at 50.0 µM 36% | [9]; at 1.2 µM 9% | [9]; at 3.7 µM 32% | [10]; [17] 43% | [11]; at 1.2 µM 5% | [11]; at 3.7 µM 15% | [11]; [17] 20% | [12]; at 1.2 µM 1% | [12]; at 3.7 µM 34% | [13]; at 1.2 µM 26% | [13]; at 3.7 µM 25% | [13]; at 11.0 µM 54% | [14]; at 1.2 µM 8% | [14]; at 3.7 µM 14% | [14]; at 11.0 µM 42% | [15]; [17] 21% | [16]; at 1.2 µM 22% | [16]; at 3.7 µM 14% | [16]; at 11.0 µM 40%

CC1=C(SCCO)C(=O)c2ccccc2C1=O
active: [3]; at 33.0 µM 75% | [3]; at 100.0 µM 71% | [5]; [18] 99% | [5]; at 50.0 µM 84.2%
inactive: [1]; at 1.2 µM -4% | [1]; at 3.7 µM 1% | [1]; at 11.0 µM 13% | [1]; at 33.0 µM 68% | [1]; at 100.0 µM 67% | [2]; at 1.2 µM -4% | [2]; at 3.7 µM -4% | [2]; at 11.0 µM -2% | [2]; at 33.0 µM 4% | [2]; at 100.0 µM 4% | [3]; at 1.2 µM -7% | [3]; at 3.7 µM 5% | [3]; at 11.0 µM 35% | [4]; at 1.2 µM -3% | [4]; at 3.7 µM -3% | [4]; at 11.0 µM 23% | [4]; at 33.0 µM -10% | [4]; at 100.0 µM 6% | [5]; at 1.2 µM -3% | [5]; at 3.7 µM 0% | [5]; [17] 1% | [5]; at 11.0 µM -8% | [5]; at 33.0 µM 37% | [5]; at 100.0 µM 42% | [6]; at 1.2 µM -1% | [6]; at 3.7 µM -1%
